Screening results deposited in PubChem by National Center for Advancing Translational Sciences (NCATS).
CRE Fsk mod – CRE-bla signaling modulation under forskolin stimulation. hit rate 2.5% among 71,000. CHO CRE-bla reporter (cAMP response element driving beta-lactamase), forskolin EC10, beta-lactamase ratio. AID 662. Potency, µM (titrated, usually from 38.2 µM), for the others: at the top dose activity change, negative = inhibition, actives largely listed as activators; active = well fitted activation curve with a large enough effect in the signal ratio, with a control signal flat, not every such curve was filed as active; inconclusive = small, poorly fitted or top-dose-only effect, or effect the other way, or a change in a side signal; the % refers to the signal ratio; note: potency is the fitted concentration of half-maximal effect; % of control where 0% means no effect
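Using CellSensor CRE-bla CHO cells in Opti-MEM with 0.5% dialyzed FBS, compounds were titrated with EC10 NKH 477 for 3 h at 37 °C. CCF4 ratio (460/530 nm) gave %Activity; AC50 derived.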
4-MU autofl – compound fluoresces in the 4-MU spectral region; compound autofluorescence, 340/450 nm, 4-MU equivalents; active compounds read high; max dye-equivalent concentration, M; hit rate 11% among 59,000; AID 589; in the data active = max dye-equivalent concentration above about 10 nM; inconclusive = mostly about 1.1 nM to 9.6 nM
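Compounds in 100 mM Tris, pH 8.0, incubated 15 min at room temperature, then fluorescence read at 340 nm excitation/450 nm emission. Signal converted to 4-MU dye-equivalent concentration using an on-plate six-point 4-MU standard curve.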
A350 autofl – A350 region autofluorescence. Compound autofluorescence, 340/450 nm, Alexa 350 dye-equivalents; active compounds read high. max dye-equivalent concentration, M. hit rate 11% among 59,000; in the data active = max dye-equivalent concentration above about 10 nM; inconclusive = mostly about 1.1 nM to 9.6 nM
HSD17B inhib – inhibitors of human HSD17B10 dehydrogenase. recombinant HSD17B10, NADH fluorescence kinetic. Potency, µM (top dose mostly 57.1 µM), inactives show top-dose activity change, negative = inhibition, actives largely listed as inhibitors. hit rate 7.6% among 75,000. AID 893. Q99714;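 note: the protocol describes HADH2 (HSD17B10) and not the HSD17B4 of the title; potency is the fitted concentration of half-maximal effect; % is set by controls: 0 for no effect and ±100 for the full control effect; nearly all actives have a fitted effect of over 70% in size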
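His-tagged E. coli-expressed HADH2 at 20 nM in 100 mM Tris-HCl pH 9.0 with 0.01 % Tween-20, preincubated 15 min with compound at room temperature. Reaction with 1 mM NAD+ and 90 uM beta-hydroxybutyryl coenzyme A; NADH fluorescence (360/450 nm) read kinetically over 4 min, last minus first point.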
AID923 – qHTS Assay for Allosteric/Competitive Inhibitors of Caspase-1: Spectroscopic Profiling in AFC Spectral Region | Potency, µM (top dose mostly 57.5 µM), for inactives: top-dose fluorescence increase, usual class: activators | compound fluorescence, AFC spectral region (405/520 nm) | AID 923, 2007 | hit rate 1.1% among 75,000; note: potency is the fitted concentration of half-maximal effect; 0% is about no effect
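Titrations up to 57 uM read every 20 sec for 3 min (405/520 nm) with 50 nM caspase 1 and 5 uM Ac-WEHD-AFC, pH 7.5 HEPES buffer. Fluorescence-vs-time intercept gave baseline, scaled against on-plate AFC standard.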
HADH2 inhib – inhibitors of human HADH2 dehydrogenase. AID 886. Potency, µM (series often up to 57.1 µM), for the others: top-dose activity change, negative = inhibition, most hits filed as inhibitors. recombinant HADH2, NADH fluorescence, beta-hydroxybutyryl-CoA. hit rate 3.4% among 73,000. Q99714; note: potency is the fitted concentration of half-maximal effect; % is set by controls: 0 for no effect and ±100 for the full control effect; nearly all actives have a fitted effect of over 60% in size
Target sequence (Q99714 whole entry, looked up, one chain of several): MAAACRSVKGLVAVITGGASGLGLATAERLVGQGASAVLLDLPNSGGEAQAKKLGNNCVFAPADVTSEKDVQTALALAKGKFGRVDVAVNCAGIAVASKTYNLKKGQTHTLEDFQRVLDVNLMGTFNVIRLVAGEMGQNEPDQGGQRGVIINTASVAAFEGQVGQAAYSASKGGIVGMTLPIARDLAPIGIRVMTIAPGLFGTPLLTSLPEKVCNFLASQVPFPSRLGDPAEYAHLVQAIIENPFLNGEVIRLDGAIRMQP
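His-tagged recombinant enzyme from E. coli, 20 nM, preincubated 15 min RT with compound; reaction started with 1 mM NAD+ and 90 uM beta-hydroxybutyryl-CoA in 100 mM Tris-HCl pH 9.0. NADH fluorescence (ex 360/em 450) read over 4 min; last-minus-first difference.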
Active calls of the source: *; i = inactive; ? = inconclusive; . = no result given; [ ] = dose if it differs, or a comment. A selection: hits, their analogues and other compounds. The true share with any hit is near 14%. Unless noted, calls come from the whole dose curve; as a rule, active = well fitted curve in the direction sought with a large enough effect; inconclusive = small, poorly fitted or top-dose-only effect, or another doubt; inactive = no such curve, though single readings can be large; an effect the other way counts as inactive or inconclusive.

SMILES	CRE Fsk mod	4-MU autofl	A350 autofl	HSD17B inhib	AID923	HADH2 inhib
CCOc1ccc(C2C3=C(CCCC3=O)Nc3nc(C(F)(F)F)nn32)cc1OC (centres undefined)	22%	7.5e-08M*	6.8e-08M*	25µM*	1%	?
CC(=O)NCCNc1nc(-c2ccccc2CN(C)C)nc2ccccc12	-6%	1e-08M*	1.3e-08M*	1%	-2%	12%
CCCCNc1nc(C)nc2c1nc(-c1ccccc1)n2CC1CCCN1CC (centres undefined)	11%	.	.	20µM*	-4%	-19%
O=C(Nc1nc(-c2cc(Cl)sc2Cl)cs1)c1cccs1	?	2.2e-08M*	2.6e-08M*	?	0%	6%
COCOc1ccc(Br)cc1C(=O)/C=C\c1ccc2c(c1)OCO2	.	.	.	-5%[11.4 µM]	1%[11.5 µM]	-10%[11.4 µM]
Fc1ccc(CNc2nc(-c3ccco3)cc(C(F)(F)F)n2)cc1	-4%	2.8e-08M*	2.4e-08M*	25µM*	2%	?
CCNc1ncc2nc(-c3cn(C)c4ccccc34)c(=O)n(Cc3ccc(F)cc3)c2n1	?	i	?	-19%	19%	3%
O=C(NCc1cccs1)c1cccnc1C(=O)O	-8%	i	i	5%	2%	5%
CCOC(=O)C(C)Sc1nc(-c2ccco2)cc(C(F)(F)F)c1C#N (centres undefined)	-8%	4.3e-07M*	3.9e-07M*	25µM*	4%	179%
COc1ccc(-n2c(=O)[nH]cc(C(=O)N3CCc4ccccc43)c2=O)cc1	?	1.3e-08M*	1.2e-08M*	-3%	1%	1%
Cc1cc(C(=O)CSc2nnc(-c3ccco3)o2)c(C)n1Cc1ccco1	-11%	i	i	16µM*	7%	3%
COc1ccc(NC(=O)N2CC[C@@]3(CCCN(C(=O)c4c(C)noc4C)C3)C2)cc1	8%	i	i	1%	3%	-3%
CNc1ncncc1-c1ccccc1OC	-14%	i	i	-4%	-2%	?
Oc1cc(O)c2c(c1)O[C@@H](c1ccc(O)c(O)c1)[C@H](O[C@@]1(c3cc(O)c(O)c(O)c3)Oc3cc(O)cc(O)c3[C@H](O)[C@@H]1O)C2	-7%[7.6 µM]	?	?	?	0%[11.5 µM]	0.63µM*
COc1cccc(-c2cc(NCc3cccc(C)c3)ncn2)c1	5µM*	i	i	-19%	1%	3%
COc1cccc(-c2cc(=O)c3cc(O)ccc3o2)c1	?	i	i	24%	-1%	4%
Clc1ccccc1-c1nnc2sc(-c3ccc(Br)o3)nn12	8%	i	i	6%	1%	5%
C/C=C\C1=C(CO)C(=O)[C@@H]2OC2C1=O (some centres undefined)	.	.	.	?	-1%[11.5 µM]	4µM*
COc1ccc2[nH]c(=O)c(CN(CCN(C)C)C(=O)NCc3ccccc3)cc2c1	-4%	2.7e-07M*	2.6e-07M*	32µM*	0%	-30%
CCCn1c(-c2ccc(F)cc2)nc2c(NC3CC4CCC(C3)N4C)nc(C)nc21 (centres undefined)	-2%	.	.	32µM*	-3%	-5%
CC(=O)N(Cc1cccnc1)Cc1cc2ccc(C)cc2[nH]c1=O	-6%	i	?	?	0%	2%
Nc1nc(-c2ccccc2)cs1	-2%	.	.	-3%	1%	5%
CSc1nc(N)nc(SCCS(=O)(=O)c2ccc(Cl)cc2)c1C#N	?	i	i	-1%	-1%	-1%
CCCCC(CC)CNCC(CC)CCCC (centres undefined)	-4%	.	.	-3%	-1%	3%
NCCCc1ccc2oc3ccccc3c2c1	-2%[7.6 µM]	i	i	0%[11.4 µM]	0%[11.5 µM]	11%[11.4 µM]
